# The source made the active and inactive calls. Unless noted, how the calls were made is not given here.
# Experiments:
# [1] = anti-His antibody binders, primary screen, artefact control for SMM control protein annotation, biochemical, small-molecule microarray, 635 nm fluorescence (AID 1128); conditions: anti-His Alexa647 antibody binding, higher = more signal;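 further: score merges feature fluorescence with signal-to-noise for each printed compound spot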
# [2] = tested on: Human papillomavirus type 1a E7 protein (residues 1-88); experiment: HPV1a E7 small-molecule binders, primary screen, biochemical, small-molecule microarray, residues 1-88, 635 nm (AID 1129); conditions: small-molecule microarray binding, fluorescence 635 nm; higher = more signal
# [3] = biological target: Focal adhesion kinase 1 (Homo sapiens) (UniProt Q05397); experiment: small-molecule microarray binders of FAK, primary screen, biochemical, 635/667 nm fluorescence, BSA, DTT (AID 1130); conditions: PTK2 binding, 635 nm fluorescence, higher = more signal;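 further: composite of spot emission at 667 nm and signal to noise over triplicate slides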
# [4] = tested on: Fibrinogen (Alexa647-labelled); experiment: fibrinogen binders on compound microarrays, profiling panel, artefact control for SMM control-protein annotation, biochemical, small-molecule microarray, 635/667 nm fluorescence (AID 1131); conditions: fibrinogen-A647 binding fluorescence, higher = more signal;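 further: z-score merges 667 nm fluorescence with per-spot signal-to-noise over triplicate slides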
# [5] = biological target: Follistatin (Homo sapiens) (UniProt P19883); experiment: follistatin binders on small-molecule microarrays, primary screen, biochemical, small-molecule microarray, 635/667 nm fluorescence (AID 1132); conditions: FST binding, 635 nm fluorescence, higher = more signal
# [6] = biological target: Fibroblast growth factor 2 (Homo sapiens) (UniProt P09038); experiment: FGF2 binders on small-molecule microarrays, primary screen, biochemical, small-molecule microarray, 635/667 nm fluorescence (AID 1133); conditions: small-molecule microarray binding, FGF2, fluorescence 635/667; higher = more signal
# [7] = mitochondrial membrane potential change in A549 cells, profiling panel, cell-based, JC-1 fluorescence, basal, 24 h, 100 nL (AID 1138); conditions: higher = more signal;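 further: A549 lung adenocarcinoma cells under basal conditions with no added stimulus; test concentration not given here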
# [8] = tested on: Lefty1; experiment: Lefty1 binders on small-molecule microarrays, primary screen, biochemical, small-molecule microarray, 635/667 nm fluorescence (AID 1139); conditions: small-molecule microarray binding, fluorescence 635/667; higher = more signal
# [9] = tested on: wheat germ agglutinin (Triticum aestivum), Alexa647-labelled; experiment: wheat germ agglutinin binders on compound microarrays, profiling panel, artefact control for SMM control-protein annotation, biochemical, small-molecule microarray, 635/667 nm fluorescence (AID 1140); conditions: WGA-A647 binding, 635 nm fluorescence, higher = more signal;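 further: score merges 667 nm feature emission with signal to noise over triplicate slides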
# [10] = biological target: Luciferin 4-monooxygenase (Photinus pyralis) (UniProt P08659); experiment: firefly luciferase enzyme inhibitors, primary screen, biochemical, luminescence, purified enzyme, 2006 set (AID 1141); conditions: SteadyGlo luminescence, 30 min, higher = more signal, called active from +8 up or from −8 down;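 further: cell-free assay with purified firefly luciferase at 100 ng per well in PBS; test concentration not given here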
# [11] = tested on: Wnt5a (protein binding on small-molecule microarray); experiment: Wnt5a binders on small-molecule microarray, primary screen, biophysical, 635/667 nm fluorescence (AID 1142); conditions: 635 nm fluorescence, higher = more signal;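 further: fluorescence read at 667 nm with signal to noise per printed feature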
# [12] = cell viability in Huh7 cells, primary screen, cytotoxicity control for HCV replication inhibitor project, CellTiter-Glo luminescence, basal, 48 h (AID 1143); conditions: Huh7 HCV replicon, higher = more signal, called active from +8 up or from −8 down;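 further: Huh7 hepatoma cells carrying a hepatitis C replication reporter with no stimulus; test concentration not given here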
# [13] = P. aeruginosa biofilm formation inhibitors, primary screen, PAO1 strain, BacTiter-Glo luminescence, LB-PBS (AID 1144); conditions: 12 h, higher = more signal
# [14] = CREB reporter modulators without forskolin, primary screen, cell-based, PC12, CRE-LacZ reporter, unstimulated (AID 1145); conditions: no forskolin, luminescence, 4.5 h, higher = more signal, called active from +8 up or from −8 down
# [15] = CREB reporter modulators under forskolin, primary screen, cell-based, PC12, CRE-LacZ reporter, forskolin-stimulated (AID 1146); conditions: luminescence, 4.5 h, higher = more signal, called active from +8 up or from −8 down;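 further: PC12 cells with 6xCRE LacZ reporter stimulated by forskolin 10 µM; beta-galactosidase reporter signal reflecting CREB driven transcription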
# [16] = biological target: Streptavidin (Streptomyces avidinii) (UniProt P22629); experiment: streptavidin binders on small-molecule microarray, primary screen, artefact control for SMM compound annotation, biophysical, 635/667 nm fluorescence (AID 1147); conditions: streptavidin binding, higher = more signal;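 further: signal reflects streptavidin binding to arrayed compounds as a control protein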
# [17] = small-molecule binders of probe aInhba, primary screen, biochemical, small-molecule microarray, 635/667 nm fluorescence (AID 1148); conditions: higher = more signal;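 further: score merges 667nm spot fluorescence with signal-to-noise for antibody binding to printed compounds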
# [18] = biological target: Torsin-1A (Homo sapiens) (UniProt O14656); experiment: torsin A binders from cell lysate, primary screen, small-molecule microarray, wild-type, 635/667 nm (AID 1149); conditions: COS7 hTOR1A-WT lysate, 635 nm fluorescence, higher = more signal
# [19] = biological target: Torsin-1A (Homo sapiens) (UniProt O14656); experiment: small-molecule binders of mutant TOR1A in lysate, primary screen, cell lysate, small-molecule microarray, COS7 lysate, 635/667 nm fluorescence (AID 1150); conditions: COS7 hTOR1A mutant lysate, 635 nm fluorescence, higher = more signal;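 further: score pools 667 nm emission and signal to noise measuring lysate protein binding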
# [20] = tested on: Sonic hedgehog protein (Shh); experiment: small-molecule binders of Shh protein, primary screen, biochemical, small-molecule microarray, 635/667 nm fluorescence (AID 1151); conditions: small-molecule microarray binding, 635 nm fluorescence; higher = more signal;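 further: Shh protein binding to compounds spotted on small-molecule microarray slides; score combines spot fluorescence intensity with signal-to-noise across triplicate slides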
# Chain of Luciferin 4-monooxygenase (Photinus pyralis) (P08659 whole entry, looked up): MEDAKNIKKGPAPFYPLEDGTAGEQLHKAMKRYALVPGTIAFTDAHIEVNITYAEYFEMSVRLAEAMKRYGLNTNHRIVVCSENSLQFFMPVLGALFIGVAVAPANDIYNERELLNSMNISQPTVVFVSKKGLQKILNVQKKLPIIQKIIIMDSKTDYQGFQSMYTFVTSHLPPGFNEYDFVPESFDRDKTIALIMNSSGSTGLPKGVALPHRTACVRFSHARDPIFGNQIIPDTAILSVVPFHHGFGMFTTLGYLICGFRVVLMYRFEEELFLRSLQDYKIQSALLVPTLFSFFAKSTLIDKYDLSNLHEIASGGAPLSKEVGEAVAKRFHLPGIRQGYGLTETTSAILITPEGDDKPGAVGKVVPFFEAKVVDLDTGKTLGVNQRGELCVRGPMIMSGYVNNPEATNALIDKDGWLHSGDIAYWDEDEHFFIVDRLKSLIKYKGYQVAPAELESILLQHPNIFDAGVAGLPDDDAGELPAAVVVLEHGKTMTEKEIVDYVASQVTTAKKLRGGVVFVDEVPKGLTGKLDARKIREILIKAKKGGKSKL
# Chain of Streptavidin (Streptomyces avidinii) (P22629 whole entry, looked up): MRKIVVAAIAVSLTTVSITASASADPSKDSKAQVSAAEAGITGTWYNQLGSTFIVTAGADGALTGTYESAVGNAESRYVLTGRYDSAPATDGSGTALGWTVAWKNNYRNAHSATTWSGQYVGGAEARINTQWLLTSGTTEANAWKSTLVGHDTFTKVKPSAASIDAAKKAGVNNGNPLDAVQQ
# Chain of Follistatin (Homo sapiens) (P19883 whole entry, looked up): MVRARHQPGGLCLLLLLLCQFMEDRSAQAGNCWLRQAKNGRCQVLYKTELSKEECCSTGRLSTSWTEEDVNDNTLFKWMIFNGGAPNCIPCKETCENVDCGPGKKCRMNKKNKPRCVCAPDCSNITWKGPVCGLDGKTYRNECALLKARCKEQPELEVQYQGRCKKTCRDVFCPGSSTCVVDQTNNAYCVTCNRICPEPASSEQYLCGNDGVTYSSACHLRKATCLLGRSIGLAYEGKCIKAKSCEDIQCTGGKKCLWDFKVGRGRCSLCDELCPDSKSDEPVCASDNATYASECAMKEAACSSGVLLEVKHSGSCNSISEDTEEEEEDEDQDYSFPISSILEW
# Chain of Focal adhesion kinase 1 (Homo sapiens) (Q05397 whole entry, looked up): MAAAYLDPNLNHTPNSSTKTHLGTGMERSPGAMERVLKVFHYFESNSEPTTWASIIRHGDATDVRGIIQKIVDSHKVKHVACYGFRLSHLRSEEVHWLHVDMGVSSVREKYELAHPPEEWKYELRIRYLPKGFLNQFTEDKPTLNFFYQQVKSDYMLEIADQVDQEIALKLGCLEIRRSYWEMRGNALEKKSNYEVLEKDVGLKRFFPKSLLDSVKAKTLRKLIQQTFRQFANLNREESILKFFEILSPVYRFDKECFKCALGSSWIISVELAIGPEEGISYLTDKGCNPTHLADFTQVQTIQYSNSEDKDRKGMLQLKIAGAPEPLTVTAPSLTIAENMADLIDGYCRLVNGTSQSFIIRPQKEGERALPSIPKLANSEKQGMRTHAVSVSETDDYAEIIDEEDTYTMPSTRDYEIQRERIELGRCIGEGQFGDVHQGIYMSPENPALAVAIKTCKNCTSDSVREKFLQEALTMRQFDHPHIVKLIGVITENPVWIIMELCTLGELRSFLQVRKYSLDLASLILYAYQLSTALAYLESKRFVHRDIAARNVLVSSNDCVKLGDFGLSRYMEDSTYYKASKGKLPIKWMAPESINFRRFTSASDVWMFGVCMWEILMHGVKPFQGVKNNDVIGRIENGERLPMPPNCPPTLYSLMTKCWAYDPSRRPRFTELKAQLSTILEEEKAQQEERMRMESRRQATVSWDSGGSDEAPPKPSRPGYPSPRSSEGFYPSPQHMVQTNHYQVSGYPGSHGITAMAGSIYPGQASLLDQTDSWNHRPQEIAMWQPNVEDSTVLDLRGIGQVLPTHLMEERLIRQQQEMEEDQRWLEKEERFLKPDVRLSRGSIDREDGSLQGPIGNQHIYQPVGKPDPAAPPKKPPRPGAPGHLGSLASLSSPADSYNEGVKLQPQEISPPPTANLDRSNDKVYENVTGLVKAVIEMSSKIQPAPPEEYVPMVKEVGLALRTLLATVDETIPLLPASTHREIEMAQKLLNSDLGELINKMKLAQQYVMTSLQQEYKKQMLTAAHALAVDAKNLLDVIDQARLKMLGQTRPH
# Chain of Fibroblast growth factor 2 (Homo sapiens) (P09038 whole entry, looked up): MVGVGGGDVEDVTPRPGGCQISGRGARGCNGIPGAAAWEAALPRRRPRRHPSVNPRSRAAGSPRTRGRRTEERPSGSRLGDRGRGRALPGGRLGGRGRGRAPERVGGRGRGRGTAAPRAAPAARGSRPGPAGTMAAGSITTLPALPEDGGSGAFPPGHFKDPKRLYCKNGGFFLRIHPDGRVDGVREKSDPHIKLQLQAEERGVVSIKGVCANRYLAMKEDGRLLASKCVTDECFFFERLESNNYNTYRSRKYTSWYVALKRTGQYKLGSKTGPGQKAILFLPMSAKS
# Chain of Torsin-1A (Homo sapiens) (O14656 whole entry, looked up): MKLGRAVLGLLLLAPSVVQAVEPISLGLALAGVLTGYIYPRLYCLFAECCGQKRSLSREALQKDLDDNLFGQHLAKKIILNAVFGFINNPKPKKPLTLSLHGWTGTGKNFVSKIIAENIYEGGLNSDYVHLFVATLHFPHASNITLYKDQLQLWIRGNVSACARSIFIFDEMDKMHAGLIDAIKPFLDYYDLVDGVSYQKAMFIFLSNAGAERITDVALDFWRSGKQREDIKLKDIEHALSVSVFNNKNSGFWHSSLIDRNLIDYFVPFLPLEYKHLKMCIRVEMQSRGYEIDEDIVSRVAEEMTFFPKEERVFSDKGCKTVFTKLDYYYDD
Compound,composite z-score [1],composite z-score [2],composite z-score [3],composite z-score [4],composite z-score [5],composite z-score [6],z-score [7],composite z-score [8],composite z-score [9],z-score [10],composite z-score [11],z-score [12],z-score [13],z-score [14],z-score [15],composite z-score [16],composite z-score [17],composite z-score [18],composite z-score [19],composite z-score [20]
COC(=O)c1c(CC[C@@H](CO)NC(=O)N[C@H](Cn2cc(C3(O)CCCCC3)nn2)C(C)C)oc(C(C)=O)c1C(=O)OC,1.56,0.737,-0.0722,0.627,1.23,1.26,0.131,1.23,0.947,-0.0595 (inactive),0.359,-2.81 (inactive),-0.875 (inactive),1.34 (inactive),-1.13 (inactive),1.31,-0.0523,0.881,0.756,1.59
Cc1ccc(S[C@]2(C(=O)NCC(F)(F)F)CC(=O)N(Cc3ccccc3)[C@@H]2c2ccc(CO)cc2I)cc1,0.905,0.676,-0.315,0.0957,-0.0488,-0.177,0.16,-0.779,0.626,0.424 (inactive),0.0543,-1.22 (inactive),0.479 (inactive),-0.581 (inactive),1.83 (inactive),-0.119,0.0228,-0.565,-0.49,0.237
O=C1O[C@H](c2ccccc2)[C@H](c2ccccc2)N2[C@H]1[C@@H](C(=O)O)[C@]1(C(=O)Nc3ccc(C#CC4=CCCCC4)cc31)[C@H]2c1ccc(O)cc1,0.687,0.394,0.0304,0.987,1.35,0.392,-2.35,0.841,0.362,-2.89 (inactive),0.423,-0.53 (inactive),0.608 (inactive),1.72 (inactive),0.945 (inactive),-0.0343,-0.157,-0.107,0.298,1.22
C[C@H]1NC(=O)[C@@]23C(=O)N[C@@H](Cc4ccccc4)C2[C@H](C)[C@@]2(C)O[C@H]2C3/C=C/C/C=C\CNC(=O)[C@H](Cc2ccccc2)NC1=O (stereo not given in full),0.624,-0.0861,-0.219,0.617,0.884,0.811,-0.0755,0.942,0.404,-0.203 (inactive),0.0319,-0.945 (inactive),-0.773 (inactive),-0.508 (inactive),-0.0421 (inactive),-0.178,-0.0963,-0.2,0.113,1.63
COC(=O)c1c(CC[C@@H](CO)NC(=O)N2CCC[C@H]2Cn2cc(Cc3ccccc3)nn2)oc(C(C)=O)c1C(=O)OC,-0.0636,0.485,0.397,-0.522,0.613,0.147,-0.58,0.824,0.541,1.15 (inactive),-0.0725,-0.393 (inactive),0.726 (inactive),-0.244 (inactive),-0.152 (inactive),-0.114,-0.0736,-0.0521,0.398,1.84
O=C(CS)NCCCCCNC(=O)[C@@H]1C[C@@H]2C(=O)N3CCC[C@H]3C(=O)N2[C@@H]1c1cccc(OCCO)c1,2.66,1.21,0.515,-0.561,1.28,1.24,0.777,-0.283,-0.161,-1.38 (inactive),0.336,-0.0341 (inactive),-0.448 (inactive),0.143 (inactive),-0.16 (inactive),0.281,-0.46,1.44,0.656,0.792
CC(c1ccccc1)C(O)C1C=CC2C(=O)N(c3ccccc3)C(=O)C2N1Nc1ccc([N+](=O)[O-])cc1 (stereo not given),1.75,1.25,0.605,1.03,1.03,0.328,-0.915,0.44,0.783,1.58 (inactive),0.523,-0.664 (inactive),-1.53 (inactive),-0.48 (inactive),0.624 (inactive),0.656,0.118,0.971,0.29,0.513
NC(N)=NCCCn1cc(CNC(=O)[C@@H](N)Cc2ccccc2)nn1,0.499,-0.505,-0.242,-0.845,1.42,0.943,-0.55,1.05,0.465,0.36 (inactive),-0.0448,-0.109 (inactive),1.6 (inactive),-0.491 (inactive),0.35 (inactive),-0.298,0.017,0.485,0.142,1.08
COc1ccc([Si](C)(C)[C@H]2[C@H](CCn3cc([C@H](O)c4ccccc4)nn3)O[C@@]3(C(=O)N(Cc4ccc(N5C(=O)c6cccc7cccc5c67)cc4)c4ccccc43)[C@@H]2C)cc1,0.107,0.0893,-0.254,-0.153,-0.185,0.768,2.81,-0.0986,0.0681,-1.19 (inactive),-0.21,-2.02 (inactive),-1.05 (inactive),1.02 (inactive),-0.715 (inactive),0.618,-0.0791,-0.734,-0.35,0.232
C=C(C)C1CCC(C(O)C2C=CC3C(=O)N(C)C(=O)C3N2N2CCCCC2)CC1 (stereo not given),1.17,1.24,0.525,0.884,1.21,0.286,0.32,0.962,1,0.344 (inactive),0.467,0.635 (inactive),-0.0283 (inactive),0.622 (inactive),0.924 (inactive),1.61,0.143,0.476,1.34,0.758

# Reference: PubChem BioAssay
